sEH inhibitor = soluble epoxide hydrolase (human) inhibition | P34913 | recombinant human sEH enzymatic activity assay | inhibition, % at 2 µM | 91,000 tested, 0.34% active | AID 707; in the data active = inhibition above about 80%
sEH act = activators of human soluble epoxide hydrolase; activation, % at 2 µM; 91,000 tested, 0.04% active; purified human sEH enzymatic activity, activator screen; AID 717; P34913; in the data active = activation above about 37%
Cav32 inh = human Cav3.2 channel inhibition, primary screen | O95180 | 100,000 tested, 4% active | B-score at 10 µM | Cav3.2-expressing cells, Fluo-4 calcium fluorescence FDSS; stronger effect = lower value | AID 449739;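 active = single-dose well whose peak fluorescence ratio is a statistical outlier from its plate by either plate-standardised score or position-corrected B-score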
PostGolgi ctrl = growth of the yeast control strain, post-Golgi counter-screen; efflux-deficient yeast background strain, growth absorbance A615, 16 h; inhibition, % at 10 µM; 98,000 tested, 5% active
PostGolgi yeast = growth inhibition of a yeast mutant, post-Golgi transport screen. post-Golgi transport phenotypic cell assay. inhibition, % at 10 µM. 98,000 tested, 0.9% active;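 note: yeast cells grown in 1536-well plates; yeast grown about 18 h at 30C before absorbance read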
Hits are given with their value; - = inactive; . = not tested or not shown. Only some compounds are listed: those with a hit (about 7.8% of all), similar ones and a draw of the others. Cut-off read from the data, not from the text of the source, unless noted: active = inhibition above about 30%; inactive = the rest.

SMILES	sEH inhibitor	sEH act	Cav32 inh	PostGolgi ctrl	PostGolgi yeast
COCCN(C(=O)CSc1nnc(Nc2ccccc2F)s1)c1c(N)n(Cc2ccccc2)c(=O)[nH]c1=O	-	-	-	-	-
COc1ccc(S(=O)(=O)N2CCC(NC(=O)OCc3c(Cl)cccc3Cl)CC2)cc1	-	-	-	32	-
O=C(CCC(=O)OCC(=O)c1ccc(Cl)cc1Cl)Nc1cccc2cccnc12	-	-	-	37.5	-
CC1CC(Nc2ccccc2)c2ccccc2N1C(=O)c1cccnc1 (stereo not given)	-	-	-	.	.
Cc1cc2cc(CCNC(=O)c3c(-c4ccccc4Cl)noc3C)c(=O)[nH]c2cc1C	.	.	-3.7	-	-
CCCc1nc2ccccc2c(=O)n1/N=C/c1c(C)[nH]n(-c2ccc(C)cc2)c1=O	.	.	-3.8	-	-
CCOC(=O)CN1C(=O)N[C@@H](CCc2ccccc2)[C@H](C(C)=O)[C@H]1C	.	.	-	.	.
CCS(=O)(=O)N1CCC(c2nc(-c3ccc(C)cc3)no2)CC1	-	-	.	-	-
O=C(NCc1ccco1)C1CCN(c2nc3ccccc3n2Cc2ccc(F)cc2)CC1	-	-	-8.3	-	-
Brc1ccc(C2=NC(Cc3ccccc3)CO2)cc1 (stereo not given)	.	.	-	.	.
Cc1nc2ccccc2cc1OCc1ccc(Cl)cc1	.	.	-	36	-
Cc1ccc(-n2nc(-c3cccs3)cc2C(=O)NCC2CCCO2)c(C)c1 (stereo not given)	-	-	-4.41	-	-
CC(C)CNCC(=O)N1c2ccccc2Sc2ccccc21	-	-	-	-	-
O=C(COc1ccccc1)Nc1cccc(-c2nc3cc4ccccc4cc3[nH]2)c1	-	-	-	-	45.4
CCOC(=O)N1CCC(Nc2c(-c3ccc(C)c(C)c3)c(=O)c2=O)CC1	-	-	-	-	-
CCOc1ccc(NC(=O)CN(C)CC(=O)Nc2ccccc2C#N)cc1OCC	-	-	-	-	-
O=C(NCc1nc2ccccc2[nH]1)C1=C[C@H](c2ccc3c(c2)OCO3)C[C@H](OCCCCO)O1	.	.	-	.	.
COc1ccc(-c2cc(C(F)(F)F)nc(NCc3ccco3)n2)cc1OC	.	.	-	-	-
Cc1cccc(NC(=O)CN(c2ccc(C(C)C)cc2)S(=O)(=O)c2c(C)nn(C)c2C)n1	-	-	-	-	-
CCOC(=O)NC1(NC2CCCCC2)Oc2ccccc2O1	-	-	-	-	-
CC(=O)Oc1ccc2c(=O)c(-c3ccccc3)c(C)oc2c1	.	.	-4.55	.	.
COc1ccccc1-c1cc(C(=O)N/N=C/c2sccc2C)c2ccccc2n1	-	-	-	48	-
CCOc1ccc2[nH]c(=O)c(CN(Cc3ccc(F)cc3)C(=O)c3ccco3)cc2c1	-	-	-4.31	-	-
COc1ccc(C(O)(C(=O)NNc2ccc(C)cc2)c2cccs2)cc1 (stereo not given)	-	-	-	-	-
Cc1ccccc1NC(=O)Cc1nc(CSc2nnc(-c3ccc4c(c3)OCO4)o2)cs1	-	-	-	-	-
SMILES	sEH inhibitor	sEH act	Cav32 inh	PostGolgi ctrl	PostGolgi yeast
O=C(NCc1ccco1)c1cc(-c2ccncc2)nc2ccccc12	.	.	-5.77	-	-
COc1ccccc1CNC(=O)c1cc2c(s1)CS(=O)(=O)C2	.	.	.	-	-
O=C(Nc1ccccc1)N1CCCC2CCCCC21 (stereo not given)	-	-	-	-	30
O=C(c1cccc2c1C(=O)N(Cc1cccnc1)C2)N1CCN(c2ccccc2)CC1	-	-	-	-	-
O=C(CSc1ccsc1[N+](=O)[O-])NCCc1ccc(Cl)cc1	-	-	-	-	-
COCCn1nnnc1C(C(C)C)N1CCOCC1 (stereo not given)	-	-	-	40	-
CC(C)CCNC(=O)CN(C(=O)CCC(=O)Nc1ccccn1)c1ccc2c(c1)OCO2	-	-	-	-	-
COc1ccc(Cl)cc1N(C)C(=O)CCc1nc(-c2ccc(C)cc2)no1	-	-	-5.7	33	-
CC(NC(=O)CN1C(=O)NC(Cc2ccccc2)(Cc2ccccc2)C1=O)C12CC3CC(CC(C3)C1)C2 (stereo not given)	-	-	-5.2	-	-
CCOC(=O)C1=C(C)OC(N)=C(C#N)C1c1c(C)nn(-c2ccc(C)cc2)c1Cl (stereo not given)	-	-	.	-	-
O=C(NC1CS(=O)(=O)CC1NCc1ccccc1)c1ccccc1 (stereo not given)	.	.	-	-	-
CCc1cc(C(=O)NNC(=S)NCC2CCCO2)cs1 (stereo not given)	-	-	-	30	-
CCCCC(NC(=O)c1ccccc1)C(=O)OCC(=O)N1c2ccccc2Sc2ccccc21 (stereo not given)	-	-	-7.16	-	-
CCN(CC)c1ccc(C(=O)OCC(=O)NCC2CCCO2)cc1 (stereo not given)	-	-	-	-	-
Cc1noc(C)c1COC(=O)C1(c2cccc(F)c2)CCCC1	.	.	-5	-	-
CN1CCC(=C2c3ccccc3C=Cc3ccccc32)CC1	.	.	-5	.	.
CCO[C@H]1OC(C(=O)NCc2ccccc2)=C[C@@H](c2cn(C(C)=O)c3ccccc23)[C@@H]1CCCO	.	.	-	.	.
O=C(NCCCCCCNC(=O)c1ccc(Br)s1)c1ccc(Br)s1	-	-	-	.	.
Cc1ccc(-n2nnc(-c3ccnc4ccccc34)n2)cc1	.	.	-	.	.
Cc1cc(O)cc(O)c1-c1onc(C(F)(F)F)c1-c1cscn1	-	-	-5.2	-	-
CC(C)COn1c(=S)[nH]c2ccccc2c1=O	-	-	-	37.9	-
COc1ccccc1CN(Cc1nc2ccccc2c(=O)[nH]1)C(=O)Nc1ccc(C)cc1	-	-	-4.3	31	-
CC(C)[C@H](N)c1nnc(SC/C=C/c2ccccc2)o1	-	-	-	-	-
COC(=O)c1c(C(=O)OC)c(-c2ccc(Cl)c(Cl)c2)n2c1CCC2	-	-	-	36	-
Cc1ccc(-c2nc(CSCC(=O)NCc3cccnc3)c(C)o2)cc1	-	-	-	-	-
SMILES	sEH inhibitor	sEH act	Cav32 inh	PostGolgi ctrl	PostGolgi yeast
CN(c1ccccc1)C(c1ccc(F)cc1)c1nnnn1CC1CCCO1 (stereo not given)	-	-	-	-	-
CCCN(CCC)CCNC(=O)C(NS(=O)(=O)c1ccc2c(c1)CCC(=O)N2)c1ccccc1 (stereo not given)	-	-	-	31	-
COc1ccccc1-n1cnnc1SCC(=O)c1cc(C)n(Cc2cccs2)c1C	.	.	-	-	-
O=C(NCCCN1CCOCC1)c1onc(CSc2ccc(F)c(F)c2)c1C(=O)NCCCN1CCOCC1	.	.	-	.	.
CCOC(=O)Cc1csc(NC(=O)CSc2nnnn2-c2ccc(F)cc2)n1	-	-	-4.5	-	-
C=CCNS(=O)(=O)c1ccc2nsnc2c1	.	.	-	-	-
Cc1cc(C)c(NC(=O)CS(=O)CC(=O)NC2CCCc3ccccc32)c(C)c1 (stereo not given)	-	-	-	-	-
CCCn1c(SCc2cc(=O)oc3ccc4ccccc4c23)n[nH]c1=O	.	.	-	-	30
Cc1nnc(NC(=O)CSc2cn(Cc3ccccc3)c3ccccc23)s1	-	-	-	-	-

Compound activity from PubChem.
